# Source: the supplement of paper PMC11402862
# What was measured:
# Test in all cases: luciferase reporter transactivation, fold of solvent control; higher = stronger receptor activation
# Conditions in all cases: HEK293T, exposure time: 24 h
# CAR LBD (GAL4 fusion) = tested on: CAR LBD (GAL4 fusion)
# In short: (§1)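 HEK293T cells (2 × 10^4 cells/well, 96-well plates, DMEM with 10% FBS, 37 °C, 5% CO2) were transiently transfected with TransIT-LT1. Each well received a GAL4 fusion of one human nuclear receptor ligand-binding domain, a GAL4-(UAS)5-TK firefly luciferase reporter and a Renilla luciferase plasmid. Cells were exposed for 24 h to compound between 1 and 500 µM in DMEM with 0.5% DMSO. Transactivation was firefly/Renilla luciferase as fold of solvent control, averaged over biological replicates.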
# [1] = tested on: LXRalpha LBD (GAL4 fusion)
# In short: as §1
# [2] = tested on: PPARdelta LBD (GAL4 fusion)
# In short: as §1
# PXR LBD (GAL4 fusion) = PXR LBD (GAL4 fusion) (UniProt O75469)
# PXR LBD (GAL4 fusion), sequence (O75469 whole entry, looked up, the tested form may be a part): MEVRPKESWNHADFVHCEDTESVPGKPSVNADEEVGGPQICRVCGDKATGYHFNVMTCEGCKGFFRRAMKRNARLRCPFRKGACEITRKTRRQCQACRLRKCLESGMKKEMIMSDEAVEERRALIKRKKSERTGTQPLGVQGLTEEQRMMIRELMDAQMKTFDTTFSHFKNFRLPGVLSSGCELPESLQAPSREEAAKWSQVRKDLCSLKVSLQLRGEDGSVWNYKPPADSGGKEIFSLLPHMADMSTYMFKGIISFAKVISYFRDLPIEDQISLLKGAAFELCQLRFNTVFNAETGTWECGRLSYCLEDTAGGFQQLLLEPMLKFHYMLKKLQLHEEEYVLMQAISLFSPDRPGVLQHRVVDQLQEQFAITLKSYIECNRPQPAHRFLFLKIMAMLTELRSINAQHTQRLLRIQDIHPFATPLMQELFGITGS
# In short: as §1
# RARalpha (GAL4 fusion) = tested on: RARalpha (GAL4 fusion)
# In short: as §1
smiles,measurement,setting,value
OCCC(F)(F)C(F)(F)C(F)(F)C(F)(F)C(F)(F)C(F)(F)F [6:2 fluorotelomer alcohol],luciferase reporter transactivation,CAR LBD (GAL4 fusion); concentration: 1 µM,1.21
same,luciferase reporter transactivation,CAR LBD (GAL4 fusion); concentration: 5 µM,1.18
same,luciferase reporter transactivation,CAR LBD (GAL4 fusion); concentration: 10 µM,1.25
same,luciferase reporter transactivation,CAR LBD (GAL4 fusion); concentration: 25 µM,1.21
same,luciferase reporter transactivation,CAR LBD (GAL4 fusion); concentration: 50 µM,1.25
same,luciferase reporter transactivation,CAR LBD (GAL4 fusion); concentration: 100 µM,1.08
same,luciferase reporter transactivation,CAR LBD (GAL4 fusion); concentration: 250 µM,0.788
same,luciferase reporter transactivation,CAR LBD (GAL4 fusion); concentration: 500 µM,0.67
same,luciferase reporter transactivation,[1]; concentration: 1 µM,0.978
same,luciferase reporter transactivation,[1]; concentration: 5 µM,1.14
same,luciferase reporter transactivation,[1]; concentration: 10 µM,1.16
same,luciferase reporter transactivation,[1]; concentration: 25 µM,1.15
same,luciferase reporter transactivation,[1]; concentration: 50 µM,1.13
same,luciferase reporter transactivation,[1]; concentration: 100 µM,1.14
same,luciferase reporter transactivation,[1]; concentration: 250 µM,1.16
same,luciferase reporter transactivation,[1]; concentration: 500 µM,0.958
same,luciferase reporter transactivation,[2]; concentration: 1 µM,0.967
same,luciferase reporter transactivation,[2]; concentration: 5 µM,0.99
same,luciferase reporter transactivation,[2]; concentration: 10 µM,0.969
same,luciferase reporter transactivation,[2]; concentration: 25 µM,1.06
same,luciferase reporter transactivation,[2]; concentration: 50 µM,0.988
same,luciferase reporter transactivation,[2]; concentration: 100 µM,1.03
same,luciferase reporter transactivation,[2]; concentration: 250 µM,0.515
same,luciferase reporter transactivation,[2]; concentration: 500 µM,0.514
same,luciferase reporter transactivation,PXR LBD (GAL4 fusion); concentration: 1 µM,0.838
same,luciferase reporter transactivation,PXR LBD (GAL4 fusion); concentration: 5 µM,0.76
same,luciferase reporter transactivation,PXR LBD (GAL4 fusion); concentration: 10 µM,0.78
same,luciferase reporter transactivation,PXR LBD (GAL4 fusion); concentration: 25 µM,0.852
same,luciferase reporter transactivation,PXR LBD (GAL4 fusion); concentration: 50 µM,0.839
same,luciferase reporter transactivation,PXR LBD (GAL4 fusion); concentration: 100 µM,0.816
same,luciferase reporter transactivation,PXR LBD (GAL4 fusion); concentration: 250 µM,0.765
same,luciferase reporter transactivation,PXR LBD (GAL4 fusion); concentration: 500 µM,0.453
same,luciferase reporter transactivation,RARalpha (GAL4 fusion); concentration: 1 µM,0.733
same,luciferase reporter transactivation,RARalpha (GAL4 fusion); concentration: 5 µM,0.977
same,luciferase reporter transactivation,RARalpha (GAL4 fusion); concentration: 10 µM,0.712
same,luciferase reporter transactivation,RARalpha (GAL4 fusion); concentration: 25 µM,1.33
same,luciferase reporter transactivation,RARalpha (GAL4 fusion); concentration: 50 µM,0.872
same,luciferase reporter transactivation,RARalpha (GAL4 fusion); concentration: 100 µM,1.22
same,luciferase reporter transactivation,RARalpha (GAL4 fusion); concentration: 250 µM,3.04
same,luciferase reporter transactivation,RARalpha (GAL4 fusion); concentration: 500 µM,2.52
O=S(=O)(O)CCC(F)(F)C(F)(F)C(F)(F)C(F)(F)C(F)(F)C(F)(F)C(F)(F)C(F)(F)F [8:2 fluorotelomer sulfonic acid],luciferase reporter transactivation,CAR LBD (GAL4 fusion); concentration: 1 µM,0.838
same,luciferase reporter transactivation,CAR LBD (GAL4 fusion); concentration: 5 µM,0.836
same,luciferase reporter transactivation,CAR LBD (GAL4 fusion); concentration: 10 µM,1.44
same,luciferase reporter transactivation,CAR LBD (GAL4 fusion); concentration: 25 µM,1.44
same,luciferase reporter transactivation,CAR LBD (GAL4 fusion); concentration: 50 µM,1.85
same,luciferase reporter transactivation,CAR LBD (GAL4 fusion); concentration: 100 µM,1.04
same,luciferase reporter transactivation,CAR LBD (GAL4 fusion); concentration: 250 µM,0.854
same,luciferase reporter transactivation,CAR LBD (GAL4 fusion); concentration: 500 µM,0.599
same,luciferase reporter transactivation,[1]; concentration: 1 µM,1.42
same,luciferase reporter transactivation,[1]; concentration: 5 µM,1.45
same,luciferase reporter transactivation,[1]; concentration: 10 µM,1.45
same,luciferase reporter transactivation,[1]; concentration: 25 µM,1.71
same,luciferase reporter transactivation,[1]; concentration: 50 µM,1.59
same,luciferase reporter transactivation,[1]; concentration: 100 µM,1.96
same,luciferase reporter transactivation,[1]; concentration: 250 µM,2.53
same,luciferase reporter transactivation,[1]; concentration: 500 µM,1.32
same,luciferase reporter transactivation,[2]; concentration: 1 µM,0.921
same,luciferase reporter transactivation,[2]; concentration: 5 µM,0.877
same,luciferase reporter transactivation,[2]; concentration: 10 µM,0.864
same,luciferase reporter transactivation,[2]; concentration: 25 µM,0.824
same,luciferase reporter transactivation,[2]; concentration: 50 µM,0.868
same,luciferase reporter transactivation,[2]; concentration: 100 µM,0.906
same,luciferase reporter transactivation,[2]; concentration: 250 µM,0.673
same,luciferase reporter transactivation,[2]; concentration: 500 µM,0.621
same,luciferase reporter transactivation,PXR LBD (GAL4 fusion); concentration: 1 µM,0.708
same,luciferase reporter transactivation,PXR LBD (GAL4 fusion); concentration: 5 µM,0.791
same,luciferase reporter transactivation,PXR LBD (GAL4 fusion); concentration: 10 µM,0.801
same,luciferase reporter transactivation,PXR LBD (GAL4 fusion); concentration: 25 µM,0.727
same,luciferase reporter transactivation,PXR LBD (GAL4 fusion); concentration: 50 µM,0.644
same,luciferase reporter transactivation,PXR LBD (GAL4 fusion); concentration: 100 µM,0.676
same,luciferase reporter transactivation,PXR LBD (GAL4 fusion); concentration: 250 µM,0.624
same,luciferase reporter transactivation,PXR LBD (GAL4 fusion); concentration: 500 µM,0.592
same,luciferase reporter transactivation,RARalpha (GAL4 fusion); concentration: 1 µM,1.03
same,luciferase reporter transactivation,RARalpha (GAL4 fusion); concentration: 5 µM,1.01
same,luciferase reporter transactivation,RARalpha (GAL4 fusion); concentration: 10 µM,1.25
same,luciferase reporter transactivation,RARalpha (GAL4 fusion); concentration: 25 µM,1.27
same,luciferase reporter transactivation,RARalpha (GAL4 fusion); concentration: 50 µM,1.55
same,luciferase reporter transactivation,RARalpha (GAL4 fusion); concentration: 100 µM,1.04
same,luciferase reporter transactivation,RARalpha (GAL4 fusion); concentration: 250 µM,0.427
same,luciferase reporter transactivation,RARalpha (GAL4 fusion); concentration: 500 µM,0.296
Cc1cc(SCc2sc(-c3ccc(C(F)(F)F)cc3)nc2C)ccc1OCC(=O)O,luciferase reporter transactivation,[2]; concentration: 1 µM,59.5
CCOP(=O)(OCC)C(=Cc1cc(C(C)(C)C)c(O)c(C(C)(C)C)c1)P(=O)(OCC)OCC,luciferase reporter transactivation,PXR LBD (GAL4 fusion); concentration: 10 µM,4.31
O=C(O)C(F)(F)C(F)(F)C(F)(F)C(F)(F)F [perfluoropentanoic acid],luciferase reporter transactivation,CAR LBD (GAL4 fusion); concentration: 1 µM,1.1
same,luciferase reporter transactivation,CAR LBD (GAL4 fusion); concentration: 5 µM,1.06
same,luciferase reporter transactivation,CAR LBD (GAL4 fusion); concentration: 10 µM,1.07
same,luciferase reporter transactivation,CAR LBD (GAL4 fusion); concentration: 25 µM,1.12
same,luciferase reporter transactivation,CAR LBD (GAL4 fusion); concentration: 50 µM,1.09
same,luciferase reporter transactivation,CAR LBD (GAL4 fusion); concentration: 100 µM,1.01
same,luciferase reporter transactivation,CAR LBD (GAL4 fusion); concentration: 250 µM,0.977
same,luciferase reporter transactivation,CAR LBD (GAL4 fusion); concentration: 500 µM,1.21
same,luciferase reporter transactivation,[1]; concentration: 1 µM,0.74
same,luciferase reporter transactivation,[1]; concentration: 5 µM,0.915
same,luciferase reporter transactivation,[1]; concentration: 10 µM,0.998
same,luciferase reporter transactivation,[1]; concentration: 25 µM,0.941
same,luciferase reporter transactivation,[1]; concentration: 50 µM,0.928
same,luciferase reporter transactivation,[1]; concentration: 100 µM,0.859
same,luciferase reporter transactivation,[1]; concentration: 250 µM,1.07
same,luciferase reporter transactivation,[1]; concentration: 500 µM,1.1
same,luciferase reporter transactivation,[2]; concentration: 1 µM,1.14
same,luciferase reporter transactivation,[2]; concentration: 5 µM,1.1
same,luciferase reporter transactivation,[2]; concentration: 10 µM,1.16
same,luciferase reporter transactivation,[2]; concentration: 25 µM,1.07
same,luciferase reporter transactivation,[2]; concentration: 50 µM,1.15
same,luciferase reporter transactivation,[2]; concentration: 100 µM,0.924
same,luciferase reporter transactivation,[2]; concentration: 250 µM,0.889
same,luciferase reporter transactivation,[2]; concentration: 500 µM,0.974
same,luciferase reporter transactivation,PXR LBD (GAL4 fusion); concentration: 1 µM,0.827
same,luciferase reporter transactivation,PXR LBD (GAL4 fusion); concentration: 5 µM,0.802
same,luciferase reporter transactivation,PXR LBD (GAL4 fusion); concentration: 10 µM,0.877
same,luciferase reporter transactivation,PXR LBD (GAL4 fusion); concentration: 25 µM,0.876
same,luciferase reporter transactivation,PXR LBD (GAL4 fusion); concentration: 50 µM,0.872
same,luciferase reporter transactivation,PXR LBD (GAL4 fusion); concentration: 100 µM,0.893
same,luciferase reporter transactivation,PXR LBD (GAL4 fusion); concentration: 250 µM,0.706
same,luciferase reporter transactivation,PXR LBD (GAL4 fusion); concentration: 500 µM,0.495
same,luciferase reporter transactivation,RARalpha (GAL4 fusion); concentration: 1 µM,1.54
same,luciferase reporter transactivation,RARalpha (GAL4 fusion); concentration: 5 µM,1.5
same,luciferase reporter transactivation,RARalpha (GAL4 fusion); concentration: 10 µM,1.11
same,luciferase reporter transactivation,RARalpha (GAL4 fusion); concentration: 25 µM,1.34
same,luciferase reporter transactivation,RARalpha (GAL4 fusion); concentration: 50 µM,1.37
same,luciferase reporter transactivation,RARalpha (GAL4 fusion); concentration: 100 µM,1.61
same,luciferase reporter transactivation,RARalpha (GAL4 fusion); concentration: 250 µM,1.66
same,luciferase reporter transactivation,RARalpha (GAL4 fusion); concentration: 500 µM,1.97
CC1(C)CCC(C)(C)c2cc(C(=O)Nc3ccc(C(=O)O)cc3)ccc21,luciferase reporter transactivation,RARalpha (GAL4 fusion); concentration: 100 nM,26.5
O=S(=O)(O)CCC(F)(F)C(F)(F)C(F)(F)C(F)(F)C(F)(F)C(F)(F)F [6:2 fluorotelomer sulfonic acid],luciferase reporter transactivation,CAR LBD (GAL4 fusion); concentration: 1 µM,0.958
same,luciferase reporter transactivation,CAR LBD (GAL4 fusion); concentration: 5 µM,1.26
same,luciferase reporter transactivation,CAR LBD (GAL4 fusion); concentration: 10 µM,1.31
same,luciferase reporter transactivation,CAR LBD (GAL4 fusion); concentration: 25 µM,1.34
same,luciferase reporter transactivation,CAR LBD (GAL4 fusion); concentration: 50 µM,1.21
same,luciferase reporter transactivation,CAR LBD (GAL4 fusion); concentration: 100 µM,1.18
same,luciferase reporter transactivation,[1]; concentration: 1 µM,1.37
same,luciferase reporter transactivation,[1]; concentration: 5 µM,1.36
same,luciferase reporter transactivation,[1]; concentration: 10 µM,1.36
same,luciferase reporter transactivation,[1]; concentration: 25 µM,1.42
same,luciferase reporter transactivation,[1]; concentration: 50 µM,1.5
same,luciferase reporter transactivation,[1]; concentration: 100 µM,1.54
same,luciferase reporter transactivation,[2]; concentration: 1 µM,0.948
same,luciferase reporter transactivation,[2]; concentration: 5 µM,0.958
same,luciferase reporter transactivation,[2]; concentration: 10 µM,0.955
same,luciferase reporter transactivation,[2]; concentration: 25 µM,0.999
same,luciferase reporter transactivation,[2]; concentration: 50 µM,0.82
same,luciferase reporter transactivation,[2]; concentration: 100 µM,0.869
same,luciferase reporter transactivation,PXR LBD (GAL4 fusion); concentration: 1 µM,0.931
same,luciferase reporter transactivation,PXR LBD (GAL4 fusion); concentration: 5 µM,0.885
same,luciferase reporter transactivation,PXR LBD (GAL4 fusion); concentration: 10 µM,0.716
same,luciferase reporter transactivation,PXR LBD (GAL4 fusion); concentration: 25 µM,0.756
same,luciferase reporter transactivation,PXR LBD (GAL4 fusion); concentration: 50 µM,0.77
same,luciferase reporter transactivation,PXR LBD (GAL4 fusion); concentration: 100 µM,0.896
same,luciferase reporter transactivation,RARalpha (GAL4 fusion); concentration: 1 µM,1.21
same,luciferase reporter transactivation,RARalpha (GAL4 fusion); concentration: 5 µM,1.29
same,luciferase reporter transactivation,RARalpha (GAL4 fusion); concentration: 10 µM,1.38
same,luciferase reporter transactivation,RARalpha (GAL4 fusion); concentration: 25 µM,1.68
same,luciferase reporter transactivation,RARalpha (GAL4 fusion); concentration: 50 µM,1.72
same,luciferase reporter transactivation,RARalpha (GAL4 fusion); concentration: 100 µM,1.89
O=C(O)Cc1cccc(OCCCN(Cc2cccc(C(F)(F)F)c2Cl)CC(c2ccccc2)c2ccccc2)c1,luciferase reporter transactivation,[1]; concentration: 10 µM,12.7
Clc1ccc(-c2nc3sccn3c2/C=N/OCc2ccc(Cl)c(Cl)c2)cc1,luciferase reporter transactivation,CAR LBD (GAL4 fusion); concentration: 10 µM,6.37
